From PubChem
Many of the other results were omitted from the sample, so hits are more common in it than they were.
nsP2pro inh: Primary qHTS for inhibitors of NSP2Pro chikungunya virus (CHIKV) | Potency, µM (top dose mostly 24.9 µM), for the others: at the highest dose activity change, negative = inhibition, actives largely listed as inhibitors | AID 1964107, 2024 | Polyprotein P1234 (Chikungunya virus (strain S27-African prototype)), Q8JUX6 | 1.1% of 31,000 active | FRET peptide cleavage, nsP2pro, fluorescence 1 h; also: nearly all actives have a fitted effect of over 60% in size
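Purified recombinant nsP2pro (150 nM final) in 10 mM Tris-HCl pH 8.0 with 0.01% Tween 20 was preincubated 15 min at room temperature with compound (7 concentrations, up to 25 uM). FRET peptide 2 substrate (2.5 uM final) was then added; fluorescence was read after 1 h.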
nsP2 cell sec: Secondary cell base assay for inhibitors of NSP2Pro Chikungunya virus (CHIKV); shares compounds with nsP2pro inh; cell-based CHIKV nsP2 protease reporter assay; Potency, µM (top dose mostly 51.1 µM), for the others: top-dose activity change, negative = inhibition, actives largely listed as inhibitors; 10% of 450 active; AID 1964100, 2024; also: nearly all actives have a fitted effect of over 70% in size
CHIKV NSP2 FL: Selectivity profile for inhibitors of NSP2Pro chikungunya virus (CHIKV): Full length NSP2 enzyme counterscreen (CHIKV-NSP2) | Potency, µM (series often up to 50.7 µM), without a hit: at the highest dose activity change, negative = inhibition, actives largely listed as inhibitors | 39% of 410 active | shares compounds with nsP2pro inh | Full-length CHIKV NSP2 protease enzymatic counterscreen; also: nearly all actives have a fitted effect of over 65% in size
Furin counter: Selectivity profile for inhibitors of NSP2Pro chikungunya virus (CHIKV): Human furin counterscreen | 6% of 410 active | shares compounds with nsP2pro inh | Potency, µM (doses to about 50.6 µM), for inactives: at the top dose activity change, negative = inhibition, hits mostly inhibitors | Recombinant human furin enzymatic counterscreen, fluorogenic substrate
NS23 peptide cs: Selectivity profile for inhibitors of NSP2Pro chikungunya virus (CHIKV): Endogenous NS2/3 peptide Counterscreen; shares compounds with nsP2pro inh; Purified CHIKV nsP2 protease, endogenous NS2/3 peptide cleavage; Potency, µM (top dose mostly 51 µM), inactives show at the top dose activity change, negative = inhibition, hits mostly inhibitors; 34% of 410 active; AID 1964103, 2024; also: nearly all actives have a fitted effect of over 55% in size
Papain counter: Selectivity profile for inhibitors of NSP2Pro chikungunya virus (CHIKV): Papain Counterscreen | shares compounds with nsP2pro inh | Potency, µM (titrated, usually from 51 µM), for inactives: at the highest dose activity change, negative = inhibition, actives largely listed as inhibitors | 5% of 410 active | purified papain protease activity, enzymatic inhibition
Target sequence (P00784 whole entry, looked up): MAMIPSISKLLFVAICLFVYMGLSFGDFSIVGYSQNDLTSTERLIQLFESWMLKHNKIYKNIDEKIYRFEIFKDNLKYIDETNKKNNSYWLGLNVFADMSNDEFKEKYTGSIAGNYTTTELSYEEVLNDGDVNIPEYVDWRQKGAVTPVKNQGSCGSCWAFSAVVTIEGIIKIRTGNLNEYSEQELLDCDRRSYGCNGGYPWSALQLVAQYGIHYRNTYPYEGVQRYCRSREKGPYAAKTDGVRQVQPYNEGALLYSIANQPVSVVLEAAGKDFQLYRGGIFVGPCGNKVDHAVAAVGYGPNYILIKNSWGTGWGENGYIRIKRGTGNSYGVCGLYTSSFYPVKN
nsP2pro conf qHTS: Confirmatory qHTS for inhibitors of NSP2Pro chikungunya virus (CHIKV); shares compounds with nsP2pro inh; CHIKV nsP2 protease enzymatic activity, qHTS; Potency, µM (top dose mostly 25.5 µM), without a hit: at the highest dose activity change, negative = inhibition, hits mostly inhibitors; 43% of 410 active; AID 1964105, 2024; also: nearly all actives have a fitted effect of over 75% in size
HCV NS3 4A cs: Selectivity profile for inhibitors of NSP2Pro chikungunya virus (CHIKV): NS34A-HCV Counterscreen | Potency, µM (series often up to 50.9 µM), usual class: inhibitors | 20% of 410 active | AID 1964106, 2024 | HCV NS3/4A protease biochemical counterscreen | shares compounds with nsP2pro inh; also: nearly all actives have a fitted effect of over 55% in size
Starred values were filed as active, the others as inactive; i = inactive; ? = inconclusive; ! = not confirmed by another sample; [ ] = remark or other dose. Calls follow the shape of the full dose curve. % is scaled to controls: 0 for no effect and ±100 for the full control effect; potency is read from the fitted curve at half-maximal effect.

SMILES	nsP2pro inh	others
CCN1Cc2ccccc2NC(=O)C12CCNC2 (stereo not given)	8.9µM*	nsP2 cell sec=?;CHIKV NSP2 FL=6.4µM*;Furin counter=-22%;NS23 peptide cs=14µM*;Papain counter=-4%;nsP2pro conf qHTS=8.9µM*;HCV NS3 4A cs=3.6µM*
Cc1nn(-c2ccc(F)cc2)c(-n2cccc2)c1C(=O)N1CCCCC1C (stereo not given)	-29%
CCOC(=O)C(Cc1cccc(N2CCC(Nc3ccccc3)CC2)c1F)OC (stereo not given)	-13%
O=C(O)c1cc(O)c2c(c1)C(=O)c1cccc(O)c1C2=O	?	nsP2 cell sec=-12%;CHIKV NSP2 FL=15%;Furin counter=5%;NS23 peptide cs=i;Papain counter=?;nsP2pro conf qHTS=22%;HCV NS3 4A cs=i
C/C=C/C=C/C=C/C(=O)O[C@@H]1[C@@H](OC)C2=C(C(=O)N(C(C)C(=O)O)C2)[C@@]2(C)CCCC(C)(C)[C@H]12 (stereo not given in full)	68%[10 µM]
CC1=NN(c2ccccc2)C(=O)C1	0.035µM*!	nsP2 cell sec=-10%;CHIKV NSP2 FL=-2%;Furin counter=-8%;NS23 peptide cs=-4%;Papain counter=-3%;nsP2pro conf qHTS=-4%;HCV NS3 4A cs=i
CCCCCS(=O)(=O)c1oc(-c2cccs2)nc1S(=O)(=O)c1ccc(C)cc1	-16%
CN(C)CC(=O)N1CCC[C@@H](n2nc(-c3ccc(Oc4ccccc4)cc3)c3c(N)ncnc32)C1	131%
O=C(CCC[C@@H]1[C@H]2CCCN3CCC[C@@H](CN1Cc1ccccc1)[C@@H]23)Nc1cccnc1	-13%
COc1ccc(C2=NOC3(CCN(Cc4cccn4C)C3)C2)cc1 (stereo not given)	-23%[39.2 µM]
O=C(NCC(F)(F)F)c1cc(C2CCN(C(=O)c3cc(-c4ccco4)[nH]n3)CC2)[nH]n1	1.1µM*	nsP2 cell sec=-12%
CC(C)NC(=O)N1CCC2(CC1)CN(C(=O)Cc1c[nH]c3ccccc13)CCO2	-1%
COc1ccc(CNc2nc(N3CCC[C@H]3CO)ncc2C(=O)NCc2ncccn2)cc1Cl	26%
Cc1csc(NC(=O)c2ccc(COc3cccc(Cl)c3)o2)n1	0%
Cc1cc(C)nc(NC(=S)N2CCN(c3cc4ccccc4cn3)CC2)c1	-5%
Cc1cc(C)c(CNC(=O)c2cc(-c3cnn(C)c3C)cc3c2OCCN3C)c(=O)[nH]1	-5%[39.2 µM]
CC(=O)c1ccc(N2CCN(c3ccc(NC(=O)c4ccc(F)cc4)cc3C(=O)O)CC2)cc1	36%
Cc1ccc2nc(NC(=O)c3cccn(Cc4ccccc4F)c3=O)sc2c1	-13%
Cc1cccc(CS(=O)(=O)c2ncc(Cl)c(C(=O)NCc3ccccc3)n2)c1	3.5µM*	nsP2 cell sec=2.6µM*;CHIKV NSP2 FL=9.2µM*;Furin counter=-6%;NS23 peptide cs=6.5µM*;Papain counter=-7%;nsP2pro conf qHTS=4.5µM*;HCV NS3 4A cs=?
CC(=O)Nc1ccc(CC(=O)O)cc1	2%
C=C1C(=O)O[C@H]2C3=C(C)CCC[C@]3(C)C(=O)C[C@@H]12	?	nsP2 cell sec=?;CHIKV NSP2 FL=?;Furin counter=2%;NS23 peptide cs=?;Papain counter=?;nsP2pro conf qHTS=?;HCV NS3 4A cs=i
CNC(=O)N1N=C(c2ccc(N)cc2)c2cc3c(cc2CC1C)OCO3 (stereo not given)	-10%
O=C1c2ccccc2C(=O)c2oc(-c3cccnc3)nc21	3.1µM*	nsP2 cell sec=?;CHIKV NSP2 FL=-24%;Furin counter=-5%;NS23 peptide cs=?;Papain counter=-10%;nsP2pro conf qHTS=?;HCV NS3 4A cs=i
CC(=O)NCCc1c[nH]c2ccccc12	4%[39.2 µM]
C(#Cc1cccc(CN2CCOCC2)c1)CCN1CCCCC1	9.9µM*	nsP2 cell sec=6%;CHIKV NSP2 FL=?;Furin counter=-12%;NS23 peptide cs=?;Papain counter=-10%;nsP2pro conf qHTS=?;HCV NS3 4A cs=i
SMILES	nsP2pro inh	others
O=C(c1ccccn1)N1C[C@@H]2C[C@H](C1)c1ccc(NS(=O)(=O)c3cccc(F)c3)c(=O)n1C2	-6%
Cc1cc2c(s1)c1cnn(Cc3cccc(Cl)c3)c(=O)c1n2C	3%
COc1ccc(CC2CN(Cc3cccc(-n4cccn4)c3)CCO2)cc1 (stereo not given)	-4%
NCCc1noc(-c2ccccc2)n1	-11%
O=C(N[C@H](c1ccccn1)C1CC(O)C1)c1ccc(Cn2cccn2)o1 (stereo not given in full)	-11%
Cc1c(C(=O)OCC2CCCO2)[nH]c2c1C(=O)CCC2 (stereo not given)	3%
COc1ccc(S(=O)(=O)Nc2ccc3n(c2=O)C[C@H]2C[C@@H]3CN(C(=O)c3ccccn3)C2)cc1	-29%
O=C(NC1CCCc2c1cnn2-c1ccc(F)cc1F)c1ccccn1 (stereo not given)	7.9µM*!	nsP2 cell sec=9%;CHIKV NSP2 FL=-2%;Furin counter=-1%;NS23 peptide cs=15%;Papain counter=-5%;nsP2pro conf qHTS=12%;HCV NS3 4A cs=i
CC(C)Nc1cccnc1N1CCN(C(=O)c2cc3cc(NS(C)(=O)=O)ccc3[nH]2)CC1	1.8µM*!	nsP2 cell sec=-1%;CHIKV NSP2 FL=?;Furin counter=-6%;NS23 peptide cs=?;Papain counter=-2%;nsP2pro conf qHTS=?;HCV NS3 4A cs=i
Cn1cnnc1-c1nn(C)c2c1CNCC2	-7%
O=C(NCC(O)CO)c1ccc(OC2CCN(CCc3ccccc3)CC2)cc1 (stereo not given)	2%
C[C@@H](OC(=O)/C=C/c1ccc(O)cc1)C1=C[C@]2(C=C[C@@H]3C(C(=O)O)=CO[C@@H](O[C@@H]4O[C@H](CO[C@@H]5O[C@H](CO)[C@@H](O)[C@H](O)[C@H]5O)[C@@H](O)[C@H](O)[C@H]4O)[C@@H]32)OC1=O	21%[10 µM]
CCN(CC)C(=O)c1cc2c(s1)CCC(C(=O)N1CCN(c3ccccn3)CC1)C2 (stereo not given)	-9%
O=C(Nc1ccc(Br)cc1)c1ccc(Br)c(S(=O)(=O)N2CCCCC2)c1	-4%
COc1cc([C@@H]2c3cc4c(cc3C(O[C@@H]3O[C@@H]5CO[C@@H](c6cccs6)OC5[C@H](O)[C@H]3O)C3COC(=O)[C@@H]32)OCO4)cc(OC)c1O (stereo not given in full)	20%
CNc1nc2c(s1)C(c1cccc(F)c1)CC(=O)N2 (stereo not given)	3.2µM*	nsP2 cell sec=44%;CHIKV NSP2 FL=?;Furin counter=8%;NS23 peptide cs=10µM*;Papain counter=55%;nsP2pro conf qHTS=5.7µM*;HCV NS3 4A cs=i
O=C(NC1CCCCC1)O[C@@H]1CO[C@H]2[C@@H]1OC[C@@H]2n1nnnc1-c1ccccc1	-4%[39.2 µM]
O=C(Nc1ccc(Cl)c(Cl)c1)Nc1nnc(-c2cccnc2)s1	4%
CN(C)C1(CNC(=O)c2ccc(OC3CCN(C(=O)C4CC4)CC3)cc2)CCCCC1	?	nsP2 cell sec=-10%;CHIKV NSP2 FL=4%;Furin counter=-1%;NS23 peptide cs=?;Papain counter=-2%;nsP2pro conf qHTS=16%;HCV NS3 4A cs=i
Cc1cccc(-c2nnc(C)n2CCCn2ccnc2)c1[N+](=O)[O-]	i
CN(C)CCOC1=Cc2ccccc2Sc2ccc(Cl)cc21	25%
